Shiga inhibitor = Shiga toxin inhibition | Vero cells, Shiga toxin protein synthesis inhibition reporter | inhibition, % at 38.7 µM | 290,000 tested, 9.2% active; in the data active means inhibition mostly above about 28%, no sharp cut-off; inactive means mostly below about 43%; further: 0% is about no effect
Cycloheximide cs = counter-screen hit for Shiga toxin inhibitors, cycloheximide. 300,000 tested, 12% active. cell reporter, cycloheximide protein synthesis inhibition counterscreen. max response, %; in the data active means max response mostly above about 13%, no sharp cut-off; inactive means mostly below about 14%; further: read at 38.3 µM for the half of the compounds with a filed dose; 0% is about no effect
Pf growth 96h = inhibits malaria parasite growth, 96 h; P. falciparum luciferase reporter growth, 96 h; Potency, µM (highest dose often 28.7 µM), for the others: at the highest dose activity change, negative = inhibition, usual class: inhibitors; 320,000 tested, 6.9% active; AID 504834; further: potency means the concentration at half of the fitted maximal effect; on the % scale 0 is the no-effect control and ±100 the full control effect
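Two parasite generations (96 h, 37 C, 5% CO2) of compound exposure in infected erythrocytes (0.05% parasitemia, 2% hematocrit). Luciferase-reporter P. falciparum; decreased luminescence indicates inhibited growth, aimed at apicoplast-acting delayed death.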
Pf growth 48h = inhibits P. falciparum growth in the first generation, 48 h | 310,000 tested, 5.9% active | AID 504832 | P. falciparum luciferase growth in erythrocytes, 48 h | Potency, µM (series often up to 28.7 µM), for inactives: top-dose activity change, negative = inhibition, most hits filed as inhibitors; further: potency means the concentration at half of the fitted maximal effect; on the % scale 0 is the no-effect control and ±100 the full control effect
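In quantitative HTS format, infected erythrocytes bearing luciferase-reporter parasites were treated for a single generation at 37 C. Luminescence after adding detection reagent served as the growth measure.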
* marks the source's active call; other numbers are inactive results. Hits are enriched below; roughly 21% of the tested compounds scored in any of these assays. Unless noted, the call rests on the fitted dose curve; in most records, active means well fitted inhibition curve with a large enough effect; inconclusive means small, poorly fitted or top-dose-only effect, or another doubt; inactive means no such curve, though single readings can be large or run the other way.

Clc1c(CSc2nc3ccccc3o2)nc2ccccn12 was read as Shiga inhibitor 54, Cycloheximide cs 33* and Pf growth 48h 100%.
`COc1ccc(S(=O)(=O)Nc2ccccn2)cc1C(=O)Nc1ccccc1` gave Shiga inhibitor -2, Cycloheximide cs 0, Pf growth 96h inconclusive and Pf growth 48h 12%.
`CC1(C)NC(=O)N(CCCC(=O)Nc2ccc(C(F)(F)F)cc2)C1=O` gave Pf growth 96h -29% and Pf growth 48h 4%.
COc1cc(/C=N/NC(=O)c2cccnc2)ccc1OCC(=O)N1CCOCC1 was read as Shiga inhibitor -12, Cycloheximide cs -2, Pf growth 96h 18% and Pf growth 48h 38%.
`CCOc1cc(/C=C(\C#N)c2nc3ccccc3[nH]2)ccc1OC(C)C(=O)O` (stereo not drawn) gave Shiga inhibitor 77*, Cycloheximide cs 30*, Pf growth 96h 17% and Pf growth 48h -22%.
CC(NC(=O)Cc1ccc(Br)cc1)c1ccccc1 (stereo not drawn) was read as Shiga inhibitor -4, Cycloheximide cs 2, Pf growth 96h inconclusive and Pf growth 48h 30%.
For O=C(CSc1nccn1-c1ccccc1)c1ccc(Cl)cc1 the results were Shiga inhibitor 83*, Cycloheximide cs 30*, Pf growth 96h 14% and Pf growth 48h 3%.
For Cc1ncoc1C(=O)N1CCCC(C(=O)c2ccc(C(F)(F)F)cc2)C1 (stereo not drawn) the results were Shiga inhibitor 9, Cycloheximide cs 6, Pf growth 96h -7% and Pf growth 48h 0%.
CN(/N=C/c1cc(Cl)cc(Cl)c1O)C(=S)NC(C)(C)C was read as Shiga inhibitor -2, Cycloheximide cs -3, Pf growth 96h inconclusive and Pf growth 48h inconclusive.
Screening Cc1ccccc1N1C(S)=C(C#N)C(=O)NC12CCCCC2 returned Shiga inhibitor -7, Cycloheximide cs 3, Pf growth 96h inconclusive and Pf growth 48h 1%.
For Cc1ccc(S(=O)(=O)N2CCOCC2)cc1NC(=O)COC(=O)c1cc(=O)c2ccccc2o1 the results were Shiga inhibitor -4, Cycloheximide cs -2, Pf growth 96h 0% and Pf growth 48h 0%.
For Cc1ccccc1OCCNc1cc(N2CCNCC2)ccc1[N+](=O)[O-] the results were Shiga inhibitor -7, Cycloheximide cs 4, Pf growth 96h 0% and Pf growth 48h inconclusive.
Screening Cc1c(OC(C)C(=O)NCc2ccncc2)ccc2c3c(c(=O)oc12)CCC3 (stereo not drawn) returned Shiga inhibitor -10, Cycloheximide cs -6, Pf growth 96h 9.3µM* and Pf growth 48h inconclusive.
For Cc1ccccc1C(=O)NCCCc1ccccc1 the results were Shiga inhibitor 140*, Cycloheximide cs 39*, Pf growth 96h inconclusive and Pf growth 48h 72%.
Screening O=C(O)[C@@H]1C[C@H](C(=O)O)N1 returned Shiga inhibitor -3 and Cycloheximide cs 8.
CC(C)CN(C[C@@H](OP(=O)(O)O)[C@H](Cc1ccccc1)NC(=O)O[C@@H]1CCOC1)S(=O)(=O)c1ccc(N)cc1 was read as Pf growth 96h -7% and Pf growth 48h 7%.
`O=C(N/N=C/c1ccc(OC(F)F)cc1)c1ccc(Br)cc1` gave Shiga inhibitor 35, Cycloheximide cs -2, Pf growth 96h 11% and Pf growth 48h 24%.
Screening CN(C)c1ccc(N=C/C=C2/N(C)c3ccccc3C2(C)C)cc1 returned Shiga inhibitor 78*, Cycloheximide cs 62*, Pf growth 96h inconclusive and Pf growth 48h -61%.
For CSc1ccc(-c2nc(CN(C)C3CCOC3)c(C)o2)cc1 (stereo not drawn) the results were Shiga inhibitor 42*, Cycloheximide cs 31*, Pf growth 96h inconclusive and Pf growth 48h 100%.
O=c1c2c3c(sc2nc2n1N=C(c1cccs1)CS2)CCCC3 was read as Shiga inhibitor 73*, Cycloheximide cs 19*, Pf growth 96h 261% and Pf growth 48h 133%.
COc1ccccc1CNC(=O)c1ccc2ccccc2n1 was read as Shiga inhibitor 23, Cycloheximide cs 20, Pf growth 96h inconclusive and Pf growth 48h inconclusive.
`Cc1cc2c(s1)c1cnn(Cc3cccc(F)c3F)c(=O)c1n2C` gave Shiga inhibitor 19 and Cycloheximide cs 9.
`Cc1cc(O)c(C(C)C)cc1C1(c2cc(C(C)C)c(O)cc2C)OC(=O)c2ccccc21` gave Shiga inhibitor -14, Cycloheximide cs -3, Pf growth 96h 1.2µM* and Pf growth 48h 2.1µM*.
COc1ccccc1C(=O)Nc1ccc(S(=O)(=O)N2CCCC2)cc1 was read as Shiga inhibitor 10, Cycloheximide cs -2, Pf growth 96h 82% and Pf growth 48h -27%.
Screening CCCn1c(C)cs/c1=N\C(=S)Nc1ccccc1 returned Shiga inhibitor 9, Cycloheximide cs -5, Pf growth 96h -8% and Pf growth 48h -17%.
Cc1ccc2oc(C(=O)NCC(c3ccco3)N(C)C)c(C)c2c1 (stereo not drawn) was read as Shiga inhibitor 75*, Cycloheximide cs 41*, Pf growth 96h 45% and Pf growth 48h 23%.
Cc1ccc(OCC(=O)N2CCc3ccccc3C2)c(C)c1 was read as Shiga inhibitor 33, Cycloheximide cs 11*, Pf growth 96h -1% and Pf growth 48h 6%.
Screening COc1ccc2oc(C(=O)OCC(=O)Nc3cc(S(=O)(=O)N4CCOCC4)ccc3OC)c(C)c2c1 returned Pf growth 96h 31% and Pf growth 48h 8%.
`CCCn1c(SC(C)C(=O)NC2CC2)nnc1-c1ccncc1` (stereo not drawn) gave Pf growth 96h -26% and Pf growth 48h -10%.
Screening COc1cccc(NC(=O)CN(C)C(=O)COc2ccccc2Cc2ccccc2)c1 returned Pf growth 96h 5.2µM* and Pf growth 48h inconclusive.
`CC(C)CCNC(=O)c1sc2ccc(S(=O)(=O)N3CCCCC3)cc2c1N` gave Shiga inhibitor 1, Cycloheximide cs 8, Pf growth 96h 0% and Pf growth 48h 13µM*.
`S=C=Nc1ccc(N=C=S)cc1` gave Pf growth 96h -3% and Pf growth 48h -2%.
CC(C)n1c(SCC(=O)Nc2ccccc2)nc2c1c(=O)[nH]c(=O)n2C was read as Shiga inhibitor -2, Cycloheximide cs -2, Pf growth 96h 13µM* and Pf growth 48h inconclusive.
CN(C(=O)CSc1nnc(-c2ccccc2F)n1N)C1CCCCC1 was read as Pf growth 96h -26% and Pf growth 48h -21%.
For O=C1c2ccccc2NC(c2ccccn2)N1c1ccc(Cl)cc1 (stereo not drawn) the results were Shiga inhibitor 71*, Cycloheximide cs 31*, Pf growth 96h 94% and Pf growth 48h 45%.
`CCOC(=O)c1sc(=NC(=O)/C=C/c2ccccc2)n(C)c1C` gave Shiga inhibitor 68*, Cycloheximide cs 38*, Pf growth 96h 92% and Pf growth 48h 65%.

High-throughput results as filed in PubChem.
